# Where “and” joins values, the source holds several entries; their conditions need not be identical. Identical values can stand only once. Counter-ions that a name gives are not always drawn. A number with no mark means an inactive call.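 Rule for the calls: active = log2 fold change beyond 2 SD from the library mean after excluding viability outliers; inactive = within 2 SD.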
# Biological target: PARP1 L713F-nLuc biosensor (HCT116) (UniProt P09874)
# Experiment: PARP1 L713F-nLuc/akaLuc ratio relative to DMSO control (biosensor stabilization) (fold change); higher = more PARP1 biosensor stabilization (target engagement / stabilizer), active = hit call of the paper
# Conditions: stock concentration (mM; final µM = stock mM x 1): 10; 24 h
# PARP1 L713F-nLuc biosensor (HCT116), sequence (P09874 whole entry L713F, looked up): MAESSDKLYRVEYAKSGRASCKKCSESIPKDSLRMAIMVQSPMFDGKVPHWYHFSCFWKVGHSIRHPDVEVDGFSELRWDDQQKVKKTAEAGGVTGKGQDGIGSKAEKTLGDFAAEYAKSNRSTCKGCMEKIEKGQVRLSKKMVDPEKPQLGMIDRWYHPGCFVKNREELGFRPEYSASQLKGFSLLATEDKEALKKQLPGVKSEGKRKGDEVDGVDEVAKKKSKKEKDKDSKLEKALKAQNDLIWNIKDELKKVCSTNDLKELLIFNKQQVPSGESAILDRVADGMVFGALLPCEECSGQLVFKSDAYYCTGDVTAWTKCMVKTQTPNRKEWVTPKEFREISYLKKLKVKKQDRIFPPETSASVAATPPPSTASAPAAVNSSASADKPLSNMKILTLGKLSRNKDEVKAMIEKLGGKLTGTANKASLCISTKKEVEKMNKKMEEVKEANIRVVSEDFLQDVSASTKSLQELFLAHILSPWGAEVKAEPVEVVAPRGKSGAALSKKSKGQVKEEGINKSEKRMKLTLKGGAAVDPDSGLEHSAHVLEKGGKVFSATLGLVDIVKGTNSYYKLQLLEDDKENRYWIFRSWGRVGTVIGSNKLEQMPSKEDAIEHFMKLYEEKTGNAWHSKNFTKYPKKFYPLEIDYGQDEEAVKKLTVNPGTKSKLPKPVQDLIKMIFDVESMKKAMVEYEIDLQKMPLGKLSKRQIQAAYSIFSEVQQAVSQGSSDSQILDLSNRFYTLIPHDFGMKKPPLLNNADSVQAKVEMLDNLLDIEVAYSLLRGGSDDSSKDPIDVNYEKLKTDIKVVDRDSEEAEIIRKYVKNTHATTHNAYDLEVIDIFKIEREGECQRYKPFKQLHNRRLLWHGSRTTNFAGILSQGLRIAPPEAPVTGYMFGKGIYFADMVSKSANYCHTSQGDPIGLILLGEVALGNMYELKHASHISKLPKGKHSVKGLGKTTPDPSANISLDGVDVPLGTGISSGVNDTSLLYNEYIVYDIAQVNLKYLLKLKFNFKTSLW
row,Compound,PARP1 L713F-nLuc/akaLuc ratio
1,COc1ccc(S(=O)(=O)Nc2cc(-c3csc(C#N)c3)ccc2C)cc1,1.24
2,N#Cc1cc(F)cc(Oc2ccc(S(=O)(=O)C(F)F)c3c2CC(F)(F)C3O)c1 (racemic),0.759
3,NC(=O)[C@@H]1CCCc2c1[nH]c1ccc(Cl)cc21 [(R)-Selisistat],0.592
4,O=C(c1cc(Cc2n[nH]c(=O)c3ccccc23)ccc1F)N1CC(CNC2CC2)C1 [Venadaparib],5.9 (active)
5,COc1ccc(S(=O)(=O)Nc2cccnc2Nc2ccc(O)cc2)cc1,1.28
6,Cc1ccc(Nc2nccc(N(C)c3ccc4c(C)n(C)nc4c3)n2)cc1S(N)(=O)=O [Pazopanib],1.33
7,O=C(O)CCNc1cc(N2CCc3ccccc3CC2)nc(-c2cccnc2)n1,1.22
8,NC(=O)/C(=C/n1cnc(-c2cc(C(F)(F)F)cc(C(F)(F)F)c2)n1)c1cncnc1 [Eltanexor (KPT-8602)],0.767
9,Cc1ccc(NC(=O)c2ccc(CN3CCN(C)CC3)cc2)cc1Nc1nc(-c2cccnc2)cs1 [Masitinib (AB1010)],0.851
10,O=c1c(O)c(-c2ccc(O)c(O)c2)oc2cc(O)ccc12 [Fisetin],0.701
11,Cc1cnc(Nc2ccc(OCCN3CCCC3)cc2)nc1Nc1cccc(S(=O)(=O)NC(C)(C)C)c1 [Fedratinib],0.694
12,COc1cc(CCc2cc(NC(=O)c3ccc(N4CC(C)NC(C)C4)cc3)n[nH]2)cc(OC)c1 (configuration not stated),0.745
13,CCS(=O)(=O)N1CCC([C@@H](C)n2c(C)c(C(=O)NCc3c(OC)cc(C)[nH]c3=O)c3ccccc32)CC1,1.51
14,CCOc1cccc2c1N[C@@H](c1ccc(C(=O)O)cc1)[C@H]1CC=C[C@@H]21 [LIN28 inhibitor LI71],0.616
15,CO[C@H]1CNC[C@@H](OCC2CCC(F)(F)CC2)[C@@H]1Nc1ncc(-c2cncc(C)c2)c2cc(C)c(=O)[nH]c12,1.63
16,Nc1ncn([C@@H]2O[C@H](CO)[C@@H](O)[C@H]2O)c(=O)n1 [Azacitidine],4.35 (active)
17,CC(C)Oc1ccc(-c2c[nH]cc2CN(C)CCN)cc1,1.38
18,O=C([C@@H](Cc1cccc(C(F)(F)F)c1)NS(=O)(=O)c1cc(F)c2c(c1)CCNC2)N1CCCC1 [PFI-2 (hydrochloride)],0.92
19,CN(C)CCCCCCNC(=O)c1cccc(-c2cc(O)c3ncccc3c2)c1,0.363

row,Compound,PARP1 L713F-nLuc/akaLuc ratio
1,Cn1cc(-c2cn3nccc3c(-c3cnn([C@]4(CC#N)C[C@@H](C#N)C4)c3)n2)cn1 [Ropsacitinib],1.02
2,Cc1nc(C(=O)NCC(=O)O)c(O)c2ccc(Oc3ccccc3)cc12 [Roxadustat (FG-4592)],1.63
3,"CC[C@H](CO)Nc1nc(NCc2ccccc2)c2ncn(C(C)C)c2n1 [Roscovitine (Seliciclib,CYC202)]",0.975
4,COc1ccccc1S(=O)(=O)Nc1ccc2c3c(cc(-n4cnc(C)c4)nc13)C(=O)N2C,1.04
5,Nc1ncnc2c1ncn2[C@@H]1O[C@H](C(=O)N2CCN(CC(=O)Nc3cccc4c3CNC4=O)CC2)[C@@H](O)[C@H]1O [EB-47 (dihydrochloride)],0.793
6,Cc1nc(Nc2cnn(C3CCNCC3)c2)nc2c1N(C)C(=O)c1cc3ccccc3cc1N2C,0.761
7,CC(=O)N1CCC(Nc2cc(C(=O)NC[C@H](O)CN3CCc4ccccc4C3)ncn2)CC1,0.707
8,Cn1ncc(Cl)c1-c1cc(C(=O)N[C@H](CN)Cc2cccc(F)c2)sc1Cl [Afuresertib (hydrochloride)],0.764
9,CC(C(=O)Nc1cccc(/N=C/c2c(O)ccc3ccccc23)c1)c1ccccc1 (configuration not stated) [Salermide],0.605
10,C/C(=N\NC(=O)c1cccc(S(=O)(=O)N2CCOCC2)c1)c1cc(Cl)ccc1O,0.495
11,Cc1csc(-c2nnc(Nc3ccc(Oc4ncccc4-c4ccnc(N)n4)cc3)c3ccccc23)c1,1.02
12,CS(=O)(=O)NCCC1CCN(c2ncnc3cc(C(N)=O)sc23)CC1,0.762
13,COc1ccc(-n2c(SCCCN3C(=O)c4cccc5cccc(c45)C3=O)nnc2-c2ccncc2)cc1,0.933
14,Clc1ccc(-c2csc(NN=C3CCCC3)n2)cc1,0.775
15,CC1Oc2cc(cnc2N)-c2c(nn(C)c2C#N)CN(C)C(=O)c2ccc(F)cc21 (configuration not stated),1.13
16,Nc1cc(F)ccc1NC(=O)/C=C/c1cnn(C/C=C/c2ccccc2)c1,0.76 and 0.99
17,O=C(O)c1ccc2c(c1)nc(Nc1cccc(Cl)c1)c1ccncc12 [Silmitasertib (CX-4945)],0.822
18,CNCc1ccc(-c2[nH]c3cc(F)cc4c3c2CCNC4=O)cc1 [Rucaparib],5.36 (active)

# — the supplement of paper PMC11624193, “Coupling cellular drug-target engagement to downstream pharmacology with CeTEAM” (Nature Communications, 2024)
